MARV entry inh: Marburg virus entry inhibition; Marburg virus pseudotyped entry inhibition, cell reporter; actives 1.8% (n = 300,000); Potency, µM (titrated, usually from 37.8 µM), for inactives: at the highest dose activity change, negative = inhibition, usual class: inhibitors; calls by dose curve; tested in HEK293 cells
RE007 growth inh: less growth of the S. pombe RE007 Vpr strain. AID 651644. S. pombe RE007 Vpr strain, BacTiter-Glo ATP luminescence, 24 h. Potency, µM (top dose mostly 92.2 µM), for inactives: at the highest dose activity change, negative = less growth, usual class: inhibitors. actives 0.21% (n = 360,000); active means well fitted falling curve with a large enough effect; inconclusive means small, poorly fitted or top-dose-only effect; inactive means no such curve, though single readings can be large or run the other way; further: nearly all actives have a fitted effect of over 50% in size
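Fission yeast strain RE007, carrying one chromosomally integrated HIV-1 vpr copy, was seeded at OD 0.01 in PMG+AL medium with 23 nL pinned compound. After 24 h at 30 °C and 99% humidity, viability was read by BacTiter-Glo luminescence.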
Lassa entry inh: Lassa virus entry inhibition. Potency, µM (highest dose often 37.9 µM), for the others: at the highest dose activity change, negative = inhibition, actives largely listed as inhibitors. actives 1.2% (n = 300,000). Lassa virus pseudotype entry inhibition, cell reporter; calls by dose curve; tested in HEK293 cells; further: nearly all actives have a fitted effect of over 50% in size
HCV inhibitor: blocks hepatitis C virus; Potency, µM (top dose mostly 41.8 µM), for the others: at the highest dose activity change, negative = inhibition, usual class: inhibitors; AID 651820; actives 3.4% (n = 340,000); Huh7.5.1 HCVcc-Cre infection, luciferase reporter, 44 h
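Luciferase read-out (15 sec integration) after a 15 min room-temperature substrate step quantifies HCVcc-Cre infection. Cells, 1,000 per well, had compound added 4 h post-plating, then virus at ~0.5 moi, and were cultured 44 h.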
Sm TGR block: blocks Schistosoma mansoni thioredoxin glutathione reductase. Q962Y6. purified TGR, DTNB reduction, TNB absorbance 405 nm. Potency, µM (highest dose often 114 µM), for inactives: at the highest dose activity change, negative = inhibition, hits mostly inhibitors. actives 3% (n = 360,000); further: nearly all actives have a fitted effect of over 60% in size
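Kinetic colorimetric format: TGR-catalysed, NADPH-driven DTNB reduction monitored via TNB absorbance. Enzyme dispensed at 20 nM; compound exposure 15 min at room temperature before reaction start.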
FMDV inh: antivirals against foot and mouth disease virus; FMDV antiviral cell-based qHTS; actives 1.2% (n = 410,000); Potency, µM (doses to about 57.9 µM), for inactives: at the top dose activity change, negative = inhibition, hits mostly inhibitors; calls by dose curve; tested in HEK293T cells; further: read-out not given here; nearly all actives have a fitted effect of over 45% in size
* = called active by the depositor; ? = inconclusive; / = no result shown; [ ] = another dose, or the depositor's remark. Shown are actives, neighbours in structure and some others; about 7.2% of the full set was active somewhere. Unless noted, the call rests on the fitted dose curve; in most records, active means well fitted curve in the direction sought with a large enough effect; inconclusive means small, poorly fitted or top-dose-only effect, or another doubt; inactive means no such curve, though single readings can be large; an effect the other way counts as inactive or inconclusive. On the % scale 0 is the no-effect control and ±100 the full control effect; potency means the concentration at half of the fitted maximal effect.

SMILES	MARV entry inh	RE007 growth inh	Lassa entry inh	HCV inhibitor	Sm TGR block	FMDV inh
CCc1ccc(CNC(=O)Cn2nc(-c3ccc(Cl)cc3)ccc2=O)cc1	/	/	-5%[46.1 µM]	/	-2%	0%
O=S(=O)(c1ccc(F)cc1)N1CCC(Oc2ccc(-n3cnnn3)cc2)CC1	-1%[46.1 µM]	/	-10%[46.1 µM]	/	1%	-24%
COc1ccc(OC)c(S(=O)(=O)NCc2ccc3c(c2)CCN3C(=O)c2cccc(C)c2)c1	/	/	?	/	1%	-8%
COc1ccc(OC)c(NC(=O)Nc2c(C)n(C)n(-c3ccccc3)c2=O)c1	-6%[46.1 µM]	/	7%[46.1 µM]	/	-1%	3%
COC(=O)C1CCN(S(=O)(=O)c2c[nH]c(=O)[nH]c2=O)CC1	/	-1%	/	/	/	-17%
O=C1C=CC(O)C2(CO)OC12 (stereo unspecified)	/	9%	/	/	/	28µM*
O=C1NC(=O)C(=Cc2cccs2)C(=O)N1	1%[46.1 µM]	9%	-1%[46.1 µM]	10%	/	-22%
COc1ccccc1-c1n[nH]c(=S)n1Cc1ccco1	/	/	/	/	40µM*	/
Cc1oc(-c2ccc3ccccc3c2)nc1CN(C)C(C)c1ccncn1 (stereo unspecified)	3%[46.1 µM]	-1%	5%	-24%	50µM*	0%
CC(=O)Nc1ccc(NC(=O)CCc2ccc(C)o2)cc1	/	0%	/	8%	-3%	2%
CC[n+]1c(/C=C2\C=C(C)CC(C)(C)C2)sc2ccccc21	?	-14%	9.2µM*	6.3µM*	14µM*	?
CC1(C)C(c2ccco2)=[N+]([O-])C2(CCCCC2=O)N1O (stereo unspecified)	-16%	4%	1%	-3%	50µM*	-21%
N=c1n(CCN2CCCCC2)c2ccccc2n1CC(O)COc1ccc(Cl)cc1Cl (stereo unspecified)	5.6µM*	/	?	/	20%	-16%
Cc1cc(F)ccc1NC(=O)C1CCN(C(=O)c2cnn(-c3ccccc3)c2-n2cccc2)CC1	-9%[46.1 µM]	/	-2%[46.1 µM]	/	8%	-17%
Cc1ccc(-c2csc(NC(=O)C[n+]3cc(-c4ccccc4)n4c3CCC4)n2)cc1	?	0%	?	2µM*	-11%	17%
O=C(Nc1cccc(F)c1)c1ccc(CSc2ccccc2)o1	7.3µM*	-14%	5.2µM*	0%	-23%	21%
COc1ccc(-c2noc(CSc3nnc(Cc4ccccc4)n3-c3ccccc3)n2)cc1OC	-22%[46.1 µM]	/	6.3µM*	/	-6%	-9%
CC1(C(=O)NS(=O)(=O)C2CC2)CCCN(C(=O)c2cccc(OC(F)(F)F)c2)C1 (stereo unspecified)	/	0%	/	/	/	-8%
CC(C)(C)NC(=O)C(c1ccncc1)N(Cc1cccs1)C(=O)Cn1nnc(-c2cccs2)n1 (stereo unspecified)	7%	-5%	-17%	?	50µM*	/
Cc1ccc(-c2cc(C(=O)Nc3cccnc3)c3ccccc3n2)o1	6%	1%	7%	6%	-17%[11.4 µM]	/
COc1cc(C(=S)N2CCN(C(c3ccccc3)c3ccccc3)CC2)cc(OC)c1O	/	3%	/	11µM*	19%	-34%
Cc1[nH]nc2c1C(C1CC=CCC1)C(C#N)=C(N)O2 (stereo unspecified)	-25%[46.1 µM]	0%	-13%	0%	-15%	25µM*
Nc1cccc2nsnc12	?	3%	-22%	-17%	35µM*	-10%
CC(OC(=O)c1cccs1)C(=O)NCc1ccco1 (stereo unspecified)	-1%	25%	4%	8%	-5%	-9%
O=C1CC(N2CCCc3ccccc32)C(=O)N1c1ccccc1 (stereo unspecified)	?	-9%	-3%	-1%	25µM*	-15%
SMILES	MARV entry inh	RE007 growth inh	Lassa entry inh	HCV inhibitor	Sm TGR block	FMDV inh
O=C(c1cc(C2CC2)nn1-c1ccccc1)N1CCN(S(=O)(=O)c2ccccc2)CC1	-26%	6%	?	?	-7%	-12%
COc1cccc(NC(=S)NC(=O)/C=C/c2ccco2)c1	?	-16%	?	?	10µM*	63%
COc1ccc2cc3cc(C(=O)N4CCN(Cc5ccc6c(c5)OCO6)CC4)oc3nc2c1	?	-11%	?	?	1%	22µM*
CCc1cc(C(=O)NCC2Cc3cccc(-c4ccc(C(=O)OC)cn4)c3O2)no1 (stereo unspecified)	/	/	/	/	/	-5%
CCCCCCn1c(N2CCC(C)CC2)nc2c1c(=O)[nH]c(=O)n2C	-14%	6%	?	9%	18%	20µM*
CS(=O)(=O)N1CCN(c2ccccc2NC(=O)CSc2ccc(Cl)cc2)CC1	?	24%	-20%	?	-4%	?
COC(=O)CC(NC1CCN(c2nc(C)c3cc4c(cc3n2)CCC4)CC1)C(=O)OC (stereo unspecified)	/	/	/	/	/	-2%
Cc1ccc(C(=O)CSC2=C(C#N)C(c3ccco3)C3=C(CC(C)(C)CC3=O)N2)cc1 (stereo unspecified)	?	8%	?	?	43%	-29%
CC(=O)Nc1cc(NC(C)=O)cc(-c2nc3ccccc3[nH]2)c1	11%[46.1 µM]	2%	-1%	1%	4%	40µM*
Cc1cccc2nc(CNC(=O)CN3Cc4cc(Cl)ccc4OC(C)C3)cn12 (stereo unspecified)	/	/	/	/	/	-5%
CC(=O)c1c(C)[nH]c(C2=NNC(=NCc3ccccc3)SC2)c1C	/	8%	/	-29%	11µM*	26%
COc1cccc(C2/C(=C(/O)c3ccccc3)C(=O)C(=O)N2Cc2ccco2)c1 (stereo unspecified)	-4%[46.1 µM]	-3%	?	6%	50µM*	32%
CCCCCCCCCc1ccc(OCCOCCO)cc1	/	/	/	/	/	11µM*
O=C1C(Cl)=C(NCCCO)C(=O)c2ccccc21	?	?	-18%	13µM*	33%	?
O=C(O)C1CC(C2CCCCN2)CN2CCCCC12 (stereo unspecified)	/	/	/	/	/	-6%
O=C(Nc1ccc(Br)cc1)c1ccc(F)c(S(=O)(=O)N2CCN(c3ccccn3)CC2)c1	?	-14%	?	7.1µM*	-5%	?
Cc1c(N=NC2=C(O)CCCC2=O)c(=O)n(-c2ccccc2)n1C	-13%[46.1 µM]	4%	0%	0%	18µM*	-19%
Cc1oc(-c2ccc(Cl)cc2)nc1CS(=O)CC(=O)NC(C)c1ccccc1 (stereo unspecified)	/	-1%	/	8%	8.9µM*	2%
Nc1nc(N)c2[nH]cnc2n1	/	4%	/	6.3µM*	/	-17%

Screens from PubChem BioAssay.
